Compound activity from PubChem.
HEK293 tox: Cytotoxic Profiling in HEK 293 Cell Line of Diverse Libraries Using Quantitative High-Throughput Screening. AID 1345083, 2018. Potency, µM (top dose mostly 115 µM), without a hit: top-dose activity change, negative = cytotoxicity, usual class: inhibitors. 94,000 compounds, 6.6% hits. HEK 293 viability, ATP luminescence (CellTiter-Glo), 48-72 h; further: nearly all actives have a fitted effect of over 60% in size
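ATP-coupled CellTiter-Glo luminescence served as viability read-out, recorded 10 min after reagent addition at room temperature. HEK 293 cells, 250 cells/well, had been incubated with pintool-transferred compound for 48 or 72 hr at 37 degree Celsius.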
NPR1 antag: Natriuretic polypeptide receptor (hNpr1) antagonism - Primary qHTS; Atrial natriuretic peptide receptor 1 (Homo sapiens), P16066; HEK293 hNpr1 GloSensor cGMP, ANP-stimulated luminescence; Potency, µM (titrated, usually from 46.3 µM), inactives show at the top dose activity change, negative = inhibition, most hits filed as inhibitors; 76,000 compounds, 1.6% hits; calls by dose curve; further: nearly all actives have a fitted effect of over 60% in size
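HEK293 cells stably expressing human Npr1 and cGMP GloSensor pGS-40F, loaded 2 h with 2% GloSensor reagent, given compound 30 min at room temperature. Luminescence read before and 20 min after 0.1 nM hNppA.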
NIH3T3 tox: Cytotoxic Profiling in NIH 3T3 Cell Line of Diverse Libraries Using Quantitative High-Throughput Screening; NIH 3T3 viability, CellTiter-Glo ATP luminescence, 48-72 h; 94,000 compounds, 4.3% hits; Potency, µM (top dose mostly 96.7 µM), without a hit: at the highest dose activity change, negative = cytotoxicity, actives largely listed as inhibitors; further: nearly all actives have a fitted effect of over 55% in size
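Cytotoxicity was measured by CellTiter-Glo ATP luminescence after 48 or 72 h compound exposure at 37 °C. Mouse NIH 3T3 fibroblasts were seeded at 400 cells/well and dosed by 23 nL pin transfer.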
FLuc inh: Firefly luciferase inhibition profiling of diverse chemical library using quantitative high-throughput screening; Luciferin 4-monooxygenase (Photinus pyralis), P08659; AID 1347043, 2019; purified P. pyralis luciferase, luminescence, biochemical; Potency, µM (highest dose often 115 µM), hits mostly inhibitors; 76,000 compounds, 2.5% hits; further: nearly all actives have a fitted effect of over 65% in size
Target sequence (P08659 whole entry, looked up): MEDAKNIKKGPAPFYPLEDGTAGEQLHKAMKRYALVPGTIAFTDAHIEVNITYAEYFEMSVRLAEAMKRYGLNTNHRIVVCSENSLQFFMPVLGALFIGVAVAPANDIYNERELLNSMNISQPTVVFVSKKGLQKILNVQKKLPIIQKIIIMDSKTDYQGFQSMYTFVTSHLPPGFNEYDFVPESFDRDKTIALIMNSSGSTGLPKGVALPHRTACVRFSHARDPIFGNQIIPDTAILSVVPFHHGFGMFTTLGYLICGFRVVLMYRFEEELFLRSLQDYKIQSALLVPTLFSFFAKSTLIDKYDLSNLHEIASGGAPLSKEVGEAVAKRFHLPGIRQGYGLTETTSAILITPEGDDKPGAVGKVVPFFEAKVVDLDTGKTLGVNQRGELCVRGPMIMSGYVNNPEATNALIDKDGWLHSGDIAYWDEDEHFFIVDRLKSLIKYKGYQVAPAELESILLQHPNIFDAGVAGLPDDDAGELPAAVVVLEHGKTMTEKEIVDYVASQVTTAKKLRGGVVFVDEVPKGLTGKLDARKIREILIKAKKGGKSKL
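Luminescence read by CCD imaging after purified firefly luciferase (10nM final) was added to substrate buffer holding 10uM D-luciferin and 10uM ATP, pH 7.5, pre-dosed with compound.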
Numbers without * were called inactive; i = inactive; ? = inconclusive; nt = no result shown; [ ] = dose if it differs, or a comment. The list is not random: actives were taken first. Their share in the collection is about 11%. Unless noted, the call rests on the fitted dose curve; in most records, active means well fitted curve in the direction sought with a large enough effect; inconclusive means small, poorly fitted or top-dose-only effect, or another doubt; inactive means no such curve, though single readings can be large; an effect the other way counts as inactive or inconclusive. On the % scale 0 is the no-effect control and ±100 the full control effect; potency means the concentration at half of the fitted maximal effect.

SMILES	HEK293 tox	NPR1 antag	NIH3T3 tox	FLuc inh
COc1cccc(CNC(=O)Cn2cccc2-c2nc(-c3ccc(OC)c(F)c3)no2)c1	?	-2%	0%	i
c1ccc(-c2ccccc2Nc2cnc3ccc(N4CCOCC4)nn23)cc1	89µM*	-27%[70.6 µM]	?	i
CCOc1ccc(C(=O)NC2CCCN(c3cc(-c4ccc(F)cc4)[nH]n3)C2)cc1 (centres undefined)	?	-23%	?	i
Fc1ccc(Cc2nc3nccc(-c4cccs4)n3n2)cc1	?	-2%	?	i
CCn1c2c(c(=O)n1Cc1ccccc1)CCN(C(=O)C(C)C)C2	i	4%[70.6 µM]	?	i
CCn1cc(S(=O)(=O)N2CCCC2Cc2noc(-c3ccccc3)n2)cn1 (centres undefined)	45µM*	nt	?	nt
CCOC(=O)[C@@H]1[C@H]2c3ccccc3N(CCOC)C(=O)[C@H]2N(C(=O)c2ccccc2)[C@@H]1c1ccccc1	35µM*	nt	?	nt
O=C(Nc1ccccc1)N[C@H]1CO[C@H]2[C@@H]1OC[C@@H]2Nc1nccc(-c2cccs2)n1	63µM*	-15%[70.6 µM]	?	?
Cc1noc(C2CC3(CCN(C(=O)c4cc(C)n(C)n4)CC3)CN2C)n1 (centres undefined)	-8%	nt	-5%	nt
COc1ccc(-c2cc(-c3ccccc3O)cn3cncc23)cc1	100µM*	-23%[70.6 µM]	?	i
O=C(Cc1c[nH]c2ncc(-c3cccnc3)cc12)Nc1ccc(F)cc1	?	-15%[70.6 µM]	28µM*	i
Cc1ccc(-c2noc([C@@H]3Cc4nc[nH]c4CN3C(=O)NC3CCCCC3)n2)cc1	2%[172 µM]	-22%[70.6 µM]	?	i
O=C(CN1C(=O)CCC1=O)N1CCC(CCOc2ccccc2F)C1 (centres undefined)	45µM*	?	-28%	i
COc1ccccc1-c1cccc(C(=O)N2CCN(C(=O)c3ccc(C)cc3)CC2)c1	40µM*	nt	?	nt
CCCCc1cc(C[C@H]2CNCC[C@H]2CC(=O)N(C)Cc2ccccc2)no1	100µM*	-4%[70.6 µM]	?	i
N#Cc1ccc(CN2C3CCC2CN(C(=O)c2ccncc2)C3)cc1	?	-7%[70.6 µM]	?	i
CC(=O)Nc1cccc(C(=O)NC2CCCN(c3cc(-c4ccc(F)cc4)[nH]n3)C2)c1 (centres undefined)	?	-1%	-21%	?
CN1CCCC1c1nc(C2CN(C(=O)CC3CCCCC3)C2)no1 (centres undefined)	-5%	nt	-7%	nt
COc1ccc(CC(=O)NC2CCN(c3nccc(Nc4ccccc4F)n3)CC2)cc1	?	nt	45µM*	nt
Cc1oc(C(O)c2cccc(O)c2)nc1C(=O)Nc1ccc(N2CCOCC2)cc1 (centres undefined)	?	?	?	5µM*
O=C(NCCOc1ccccc1)c1nc2c(o1)CCN(Cc1ccc3[nH]ccc3c1)CC2	71µM*	?	?	i
COc1cccc(CC(=O)N2CC(Oc3ccc(-c4nc(-c5ccccc5)no4)cc3)C2)c1	13µM*	3.5µM*	?	8.9µM*
O=C1NC2(CCN(Cc3cncs3)CC2)Oc2ccccc21	-9%[172 µM]	-19%[70.6 µM]	-28%[138 µM]	i
O=C(c1ccc2cccnc2c1O)N1CCCC(CCc2ccccc2F)C1 (centres undefined)	?	4%	?	i
CN1c2cc(C(=O)NCc3cccs3)ccc2C(=O)N2CCCCC21 (centres undefined)	?	-2%	-21%	25µM*
SMILES	HEK293 tox	NPR1 antag	NIH3T3 tox	FLuc inh
O=C(C[C@@H]1CCNC[C@@H]1Cc1cc(CSc2ccccc2)on1)NCc1ccc(F)cc1	?	-3%	?	i
COc1ccc(-c2cc(C[C@H]3CNCC[C@H]3CC(=O)NCc3cccs3)no2)cc1	56µM*	-15%[70.6 µM]	89µM*	i
COc1ccc(C(=O)Nc2ccc3c(N4CCCCC4)ncnc3c2)cc1	40µM*	1%	?	25µM*
Cc1ccc(C(=O)N2CCCC3(C2)Nc2cccnc2NC3=NC2CCCC2)cc1F (centres undefined)	71µM*	3%	?	i
CCOc1cc(-c2nc3ccc(-c4ccc(OC)c(OC)c4OC)cc3o2)ccc1OC	-27%	0%	-17%	i
COc1ccc(-c2noc(Nc3cc(C)cc(C)c3)n2)cc1	?	-10%	?	?
O=C(c1ccc(Cl)nc1)N1CCN(Cc2ccccc2-c2cccnc2)CC1	?	nt	-30%	nt
CCN1C(=O)CCC2(C(=O)Nc3cccc(OC)c3)CCCC=C12 (centres undefined)	2%	nt	-8%	nt
COCCNC(=O)c1ccc2oc(-c3ccncc3Cl)nc2c1	?	nt	-17%[138 µM]	nt
CNC(=O)c1cc(C2CC2)nc2onc(C3CCCN3C(=O)c3ccccc3F)c12 (centres undefined)	-16%	nt	-16%	nt
CS(=O)(=O)N1CCC(Cc2ccc(C(=O)NCCN3CCOCC3)cc2)CC1	i	-1%	4%	i
COc1ccc(-c2ccc3c(n2)c(=O)ncn3CC2CC2)cc1OC	i	0%[70.6 µM]	?	i
COc1cccc(CN2CCC(C(=O)Nc3ccccc3-c3cccc(OC)c3)CC2)c1	22µM*	?	?	i
O=C(C[C@@H]1CCNC[C@@H]1Cc1cc(-c2ccccc2)on1)NCc1ccccc1	?	-17%[70.6 µM]	100µM*	i
COc1ccc(C(=O)N2CCOCC3(CN(Cc4ccccc4)C3)C2)cc1	10µM*	2%[70.6 µM]	?	i
COc1ccc(-c2ccc(NC(=O)c3ccccc3C)cc2)nn1	40µM*	nt	?	nt
COc1cccc(Nc2ccnc(N3CCN(C(C)=O)CC3)n2)c1	-20%[172 µM]	nt	?	nt
CCc1cc(=O)n(CC(=O)N2CCN(c3ccc(OC)cc3)CC2)c(N2CCOCC2)n1	?	-14%	-18%	i
O=C(Nc1ccccc1F)N1CC(Oc2ccc(-c3noc(-c4ccccc4)n3)cc2)C1	?	10µM*	-16%	?
CC(=O)Nc1ccc(C(=O)NC[C@@H]2C=C(C)[C@H](CC(=O)NCCN3CCOCC3)C[C@H]2C(C)C)cc1	-10%	6%	2%	45µM*
O=C(NCCCc1ccccc1)c1nc2sccn2c1-c1ccc(F)cc1	100µM*	nt	?	nt
CC(C)C[C@@H]1N[C@H](C(=O)NCCOc2ccccc2)Cc2cn(C)c3cccc1c23	40µM*	-22%[70.6 µM]	32µM*	i
CN(C)c1cccc(NC(=O)Cc2c[nH]c3ncc(-c4cccnc4)cc23)c1	?	-25%[70.6 µM]	?	i
Cc1ccc(C(=O)NC2CCCN(c3cc(-c4ccccc4)[nH]n3)C2)s1 (centres undefined)	?	-11%	?	?
O=C1NC(=NC2CCCCC2)C2(CCN(Cc3cccnc3)CC2)N1c1cc(F)cc(F)c1	i	nt	28µM*	nt
